Source: PubChem BioAssay (NCI)
The panel holds about 83,000 compounds, 20% with a hit somewhere; the sample as a whole holds those more often.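 96-well plates, one dose, 48 hours. Percent growth reported; active if below 10.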 Unmarked numbers belong to inactive results. Activity calls are given as the source filed them.

Tests used:
Test in all cases: NCI-60 one-dose screen, 48 h (100 = growth as untreated, 0 = no growth, -100 = all killed)
Conditions in all cases: 10 µM unless noted
[1] = tested on: NCI-H23 lung
[2] = tested on: NCI-H226 lung
[3] = tested on: NCI-H322M lung
[4] = tested on: HOP-62 NSCLC
[5] = tested on: NCI-H460 lung
[6] = tested on: HOP-92 NSCLC
[7] = tested on: NCI-H522 lung
[8] = tested on: A549/ATCC NSCLC
[9] = tested on: 786-0 renal
[10] = tested on: COLO 205 colon
[11] = tested on: DU-145 prostate
[12] = tested on: MALME-3M melanoma
[13] = tested on: MDA-MB-231 breast
[14] = tested on: RXF 393 renal
[15] = tested on: SF-268 CNS
[16] = tested on: SF-539 CNS
[17] = tested on: UACC-257 melanoma
[18] = tested on: M14 melanoma
[19] = tested on: K-562 leukemia
[20] = tested on: SF-295 CNS

## O=C(NCCNC(=O)c1cc(S(=O)(=O)NCCc2ccccc2)c(O)c(O)c1O)c1cc(S(=O)(=O)NCCc2ccccc2)c(O)c(O)c1O
[1]
  growth: 38.9%
[2]
  growth: 49.5%
[3]
  growth: 39.5%
[4]
  growth: 34.6%
[5]
  growth: 32.1%
[6]
  growth: 73.9%
[7]
  growth: 41.6%
[8]
  growth: 45.8%
[9]
  growth: 53.4%
[10]
  growth: 104%
[11]
  growth: 77.1%
[12]
  growth: 94.3%
[13]
  growth: 59.9%
[14]
  growth: 78.1%
[15]
  growth: 45.9%
[16]
  growth: 20.3%
[17]
  growth: 86.1%
[18]
  growth: 44.4%

## COc1cc(Cn2c(-c3ccccc3)cc3c2-c2oncc2CC3)cc(OC)c1OC
[1]
  growth: 48.4%
[2]
  growth: 51%
[3]
  growth: -13.2% (active)
[4]
  growth: 39%
[5]
  growth: 9.75% (active)
[6]
  growth: 28%
[7]
  growth: 5.31% (active)
[8]
  growth: 23.9%
[9]
  growth: 32.7%
[10]
  growth: 14.5%
[11]
  growth: -21.1% (active)
[19]
  growth: 11.8%
[13]
  growth: 47.1%
[14]
  growth: 9.54% (active)
[15]
  growth: 44.8%
[16]
  growth: -3.28% (active)
[17]
  growth: 58.8%
[18]
  growth: 21.9%

## COc1cc(/C=C/C(=O)c2c(C)nc3ccccc3c2C)ccc1OCCCOc1cc2c(cc1OC)C(=O)N1CCC[C@H]1C=N2
[1]
  growth: -19.5% (active)
[2]
  growth: -4.56% (active)
[3]
  growth: -58.6% (active)
[4]
  growth: -6.66% (active)
[5]
  growth: -61% (active)
[6]
  growth: -45.1% (active)
[7]
  growth: -56.9% (active)
[8]
  growth: 2.42% (active)
[9]
  growth: -47.9% (active)
[10]
  growth: -85.9% (active)
[19]
  growth: -10.8% (active)
[12]
  growth: -37.2% (active)
[13]
  growth: -35.6% (active)
[14]
  growth: -83.7% (active)
[15]
  growth: -47.9% (active)
[20]
  growth: -47.6% (active)
[16]
  growth: -87% (active)
[17]
  growth: -1.91% (active)

## Cc1cc(C#Cc2ccccc2)ccc1-n1c(/C=C/c2ccc(F)cc2)nc2ccccc2c1=O
[1]
  growth: 71.5%
[2]
  growth: 84.7%
[3]
  growth: 87.5%
[4]
  growth: 122%
[5]
  growth: 63.6%
[6]
  growth: 39.2%
[7]
  growth: 64.1%
[8]
  growth: 68.5%
[9]
  growth: 80.4%
[10]
  growth: 53.3%
[11]
  growth: 98.5%
[19]
  growth: 48.5%
[13]
  growth: 75.9%
[14]
  growth: 99.1%
[15]
  growth: 86.4%
[16]
  growth: 102%
[17]
  growth: 86.7%
[18]
  growth: 81.2%

## Oc1ccc(CCCCCCc2ccc(O)cc2)cc1
[1]
  growth: 59.5%
[2]
  growth: 101%
[3]
  growth: 92%
[4]
  growth: 80.6%
[5]
  growth: 46.4%
[6]
  growth: 64%
[7]
  growth: 56.6%
[8]
  growth: 47.6%
[9]
  growth: 14.2%
[10]
  growth: 103%
[19]
  growth: 102%
[12]
  growth: 92.8%
[13]
  growth: 65.3%
[14]
  growth: 60.4%
[15]
  growth: 65.2%
[20]
  growth: 65.1%
[16]
  growth: 42%
[17]
  growth: 91.4%
[18]
  growth: 41.8%

## O=C(CCCCCCc1nc2ccc(Br)cc2[nH]1)NO
[1]
  growth: -25.6% (active)
[2]
  growth: 19.3%
[3]
  growth: 4.52% (active)
[4]
  growth: 12.5%
[5]
  growth: -25.6% (active)
[6]
  growth: -21.7% (active)
[7]
  growth: -16% (active)
[8]
  growth: 7.55% (active)
[9]
  growth: -4.46% (active)
[10]
  growth: -98.5% (active)
[19]
  growth: 6.07% (active)
[12]
  growth: -6.27% (active)
[13]
  growth: 2.73% (active)
[14]
  growth: -78.3% (active)
[15]
  growth: 11.1%
[20]
  growth: -17.2% (active)
[16]
  growth: 17.8%
[17]
  growth: -11% (active)
[18]
  growth: -16.1% (active)

## CCOC(=O)NNc1cccc(Cl)c1
[1]
  growth: 93.8%
[2]
  growth: 84.7%
[3]
  growth: 104%
[4]
  growth: 103%
[5]
  growth: 103%
[6]
  growth: 87.5%
[7]
  growth: 96.6%
[8]
  growth: 107%
[9]
  growth: 112%
[10]
  growth: 123%
[19]
  growth: 102%
[12]
  growth: 93.6%
[13]
  growth: 76.3%
[14]
  growth: 100%
[15]
  growth: 110%
[20]
  growth: 109%
[16]
  growth: 99.8%
[17]
  growth: 103%
[18]
  growth: 104%

## CCCCOc1ncnc2nc[nH]c12
[1]
  growth: 100%
[2]
  growth: 94.2%
[3]
  growth: 101%
[4]
  growth: 96.1%
[5]
  growth: 113%
[6]
  growth: 101%
[7]
  growth: 100%
[8]
  growth: 99.3%
[9]
  growth: 97.1%
[10]
  growth: 110%
[19]
  growth: 95.4%
[12]
  growth: 103%
[13]
  growth: 115%
[14]
  growth: 97.7%
[20]
  growth: 110%
[16]
  growth: 102%
[17]
  growth: 101%
[18]
  growth: 106%
